Results from PubChem BioAssay AID1159580 (chemical genetic matrix, 2015).
In all, about 5,500 compounds went through this assay and about 2,000 (36%) were called active. About 18% were inconclusive and are not listed. The list shows a part of the results. Values without a mark were called inactive. No stated cut-off is given here; in the data, active means normalized growth mostly below about 0.91 (no sharp cut-off); inconclusive means no clear call, values can overlap the other calls; inactive means mostly above about 0.92.

Test: chemical genetic growth profiling, strain panel (AID 1159580);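 further: tested at 20 µM; growth read once vehicle control cultures reached saturation at 30 °C; 1 = growth at the plate median or of vehicle wells; lower values mean less growth of the strain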
Conditions: growth OD

## O=C(O)CCC(=O)c1ccc(-c2ccccc2)cc1
S. cerevisiae deletion strains, locus YKL009W, strain mrt4, hits give low values
  normalized growth: 0.799 (active)
S. cerevisiae deletion strains, locus YKL068W, hits give low values
  normalized growth: 1
S. cerevisiae deletion strains, locus YKL085W, strain MDH1 (second series), hits give low values
  normalized growth: 0.939
S. cerevisiae deletion strains, locus YKL085W, strain MDH1, hits give low values
  normalized growth: 0.939
S. cerevisiae deletion strains, locus YKL160W, strain elf1, hits give low values
  normalized growth: 0.961
S. cerevisiae deletion strains, locus YKL190W, strain CNB1, hits give low values
  normalized growth: 0.996
S. cerevisiae deletion strains, locus YKR001C, strain vps1, hits give low values
  normalized growth: 0.92
S. cerevisiae deletion strains, locus YKR026C, strain gcn3, hits give low values
  normalized growth: 0.944
S. cerevisiae deletion strains, locus YKR091W, strain srl3, hits give low values
  normalized growth: 0.979
S. cerevisiae deletion strains, locus YLL001W, strain dnm1, hits give low values
  normalized growth: 0.947
S. cerevisiae deletion strains, locus YLL026W, hits give low values
  normalized growth: 0.989
S. cerevisiae deletion strains, locus YLL041C, strain sdh2, hits give low values
  normalized growth: 0.979
S. cerevisiae deletion strains, locus YLR027C, strain aat2, hits give low values
  normalized growth: 0.978
S. cerevisiae deletion strains, locus YLR039C, strain RIC1, hits give low values
  normalized growth: 0.855
S. cerevisiae deletion strains, locus YLR058C, strain SHM2, hits give low values
  normalized growth: 0.978
S. cerevisiae deletion strains, locus YLR102C, strain apc9, hits give low values
  normalized growth: 0.981
S. cerevisiae deletion strains, locus YLR113W, strain HOG1, hits give low values
  normalized growth: 0.865
S. cerevisiae deletion strains, locus YLR221C, strain rsa3, hits give low values
  normalized growth: 0.997
S. cerevisiae deletion strains, locus YLR258W, strain gsy2, hits give low values
  normalized growth: 1
S. cerevisiae deletion strains, locus YLR262C, strain YPT6 (second series), hits give low values
  normalized growth: 0.765 (active)
S. cerevisiae deletion strains, locus YLR262C, strain YPT6, hits give low values
  normalized growth: 0.821
S. cerevisiae deletion strains, locus YLR268W, strain sec22, hits give low values
  normalized growth: 0.894
S. cerevisiae deletion strains, locus YLR320W, strain mms22, hits give low values
  normalized growth: 1.01
S. cerevisiae deletion strains, locus YLR330W, strain CHS5, hits give low values
  normalized growth: 0.994
S. cerevisiae deletion strains, locus YLR342W, strain FKS1 (second series), hits give low values
  normalized growth: 0.986
S. cerevisiae deletion strains, locus YLR342W, strain FKS1, hits give low values
  normalized growth: 0.934
S. cerevisiae deletion strains, locus YLR357W, strain rsc2, hits give low values
  normalized growth: 0.903
S. cerevisiae deletion strains, locus YLR370C, strain arc18, hits give low values
  normalized growth: 0.984
S. cerevisiae deletion strains, locus YLR371W, strain rom2, hits give low values
  normalized growth: 0.962
S. cerevisiae deletion strains, locus YLR384C, strain iki3, hits give low values
  normalized growth: 0.964
S. cerevisiae deletion strains, locus YLR418C, strain cdc73, hits give low values
  normalized growth: 0.902
S. cerevisiae deletion strains, locus YML016C, strain PPZ1, hits give low values
  normalized growth: 0.988
S. cerevisiae deletion strains, locus YML032C, strain rad52, hits give low values
  normalized growth: 0.938
S. cerevisiae deletion strains, locus YML120C, strain ndi1, hits give low values
  normalized growth: 0.971
S. cerevisiae deletion strains, locus YML124C, strain tub3, hits give low values
  normalized growth: 0.981
S. cerevisiae deletion strains, locus YMR058W, strain fet3, hits give low values
  normalized growth: 0.978
S. cerevisiae deletion strains, locus YMR078C, strain ctf18, hits give low values
  normalized growth: 0.963
S. cerevisiae deletion strains, locus YMR125W, strain sto1, hits give low values
  normalized growth: 0.979
S. cerevisiae deletion strains, locus YMR129W, hits give low values
  normalized growth: 0.987
S. cerevisiae deletion strains, locus YMR205C, strain PFK2, hits give low values
  normalized growth: 0.974
S. cerevisiae deletion strains, locus YMR223W, strain ubp8, hits give low values
  normalized growth: 0.974
S. cerevisiae deletion strains, locus YMR231W, strain pep5, hits give low values
  normalized growth: 0.972
S. cerevisiae deletion strains, locus YMR263W, strain SAP30, hits give low values
  normalized growth: 0.972
S. cerevisiae deletion strains, locus YMR307W, strain GAS1, hits give low values
  normalized growth: 0.939
S. cerevisiae deletion strains, locus YNL067W, strain RPL9B, hits give low values
  normalized growth: 0.957
S. cerevisiae deletion strains, locus YNL071W, strain lat1, hits give low values
  normalized growth: 0.951
S. cerevisiae deletion strains, locus YNL128W, strain TEP1, hits give low values
  normalized growth: 0.982
S. cerevisiae deletion strains, locus YNL153C, strain GIM3, hits give low values
  normalized growth: 0.985
S. cerevisiae deletion strains, locus YNL183C, strain NPR1, hits give low values
  normalized growth: 0.724 (active)
S. cerevisiae deletion strains, locus YNL209W, strain ssb2, hits give low values
  normalized growth: 0.993
S. cerevisiae deletion strains, locus YNL233W, strain BNI4, hits give low values
  normalized growth: 0.97
S. cerevisiae deletion strains, locus YNL248C, strain rpa49, hits give low values
  normalized growth: 0.993
S. cerevisiae deletion strains, locus YNL250W, strain rad50, hits give low values
  normalized growth: 0.977
S. cerevisiae deletion strains, locus YNL271C, strain bni1, hits give low values
  normalized growth: 0.909 (active)
S. cerevisiae deletion strains, locus YNL298W, strain CLA4, hits give low values
  normalized growth: 0.826 (active)
S. cerevisiae deletion strains, locus YNL307C, strain MCK1, hits give low values
  normalized growth: 0.963
S. cerevisiae deletion strains, locus YNL322C, strain KRE1 (second series), hits give low values
  normalized growth: 0.97
S. cerevisiae deletion strains, locus YNL322C, strain KRE1, hits give low values
  normalized growth: 0.998
S. cerevisiae deletion strains, locus YNR049C, strain mso1, hits give low values
  normalized growth: 0.987
S. cerevisiae deletion strains, locus YNR052C, strain pop2, hits give low values
  normalized growth: 0.972
S. cerevisiae deletion strains, locus YOL006C, strain TOP1, hits give low values
  normalized growth: 0.889
S. cerevisiae deletion strains, locus YOL012C, strain htz1
  normalized growth: 0.779
S. cerevisiae deletion strains, locus YOL147C, strain pex11, hits give low values
  normalized growth: 0.98
S. cerevisiae deletion strains, locus YOR001W, strain rrp6, hits give low values
  normalized growth: 0.955
S. cerevisiae deletion strains, locus YOR061W, strain CKA2, hits give low values
  normalized growth: 0.956
S. cerevisiae deletion strains, locus YOR069W, strain VPS5, hits give low values
  normalized growth: 0.987
S. cerevisiae deletion strains, locus YOR070C, strain gyp1, hits give low values
  normalized growth: 0.988
S. cerevisiae deletion strains, locus YOR080W, strain dia2, hits give low values
  normalized growth: 0.979
S. cerevisiae deletion strains, locus YOR083W, strain WHI5, hits give low values
  normalized growth: 0.953
S. cerevisiae deletion strains, locus YOR106W, strain vam3, hits give low values
  normalized growth: 0.935
S. cerevisiae deletion strains, locus YOR136W, strain idh2, hits give low values
  normalized growth: 0.968
S. cerevisiae deletion strains, locus YOR144C, strain elg1, hits give low values
  normalized growth: 0.972
S. cerevisiae deletion strains, locus YOR184W, strain ser1, hits give low values
  normalized growth: 0.905
S. cerevisiae deletion strains, locus YOR231W, strain MKK1, hits give low values
  normalized growth: 0.724 (active)
S. cerevisiae deletion strains, locus YOR265W, strain rbl2, hits give low values
  normalized growth: 0.996
S. cerevisiae deletion strains, locus YOR270C, strain vph1, hits give low values
  normalized growth: 0.95
S. cerevisiae deletion strains, locus YOR290C, strain snf2, hits give low values
  normalized growth: 0.978
S. cerevisiae deletion strains, locus YOR316C, strain cot1, hits give low values
  normalized growth: 0.984
S. cerevisiae deletion strains, locus YPL051W, strain arl3, hits give low values
  normalized growth: 0.958
S. cerevisiae deletion strains, locus YPL055C, strain LGE1, hits give low values
  normalized growth: 0.973
S. cerevisiae deletion strains, locus YPL078C, strain atp4, hits give low values
  normalized growth: 0.941
S. cerevisiae deletion strains, locus YPL106C, strain sse1, hits give low values
  normalized growth: 1.06
S. cerevisiae deletion strains, locus YPL240C, strain hsp82, hits give low values
  normalized growth: 0.999
S. cerevisiae deletion strains, locus YPL241C, strain CIN2, hits give low values
  normalized growth: 0.996
S. cerevisiae deletion strains, locus YPL256C, strain CLN2, hits give low values
  normalized growth: 0.78 (active)
S. cerevisiae deletion strains, locus YPR119W, strain clb2, hits give low values
  normalized growth: 0.972
S. cerevisiae deletion strains, locus YPR141C, strain kar3, hits give low values
  normalized growth: 1.01
S. cerevisiae deletion strains, locus YPR163C, strain tif3, hits give low values
  normalized growth: 0.967
S. cerevisiae deletion strains, locus YPR167C, strain met16, hits give low values
  normalized growth: 0.967
S. cerevisiae deletion strains, strain wtn01, hits give low values
  normalized growth: 0.932
S. cerevisiae strains, strain wild type, hits give low values
  normalized growth: 0.99
